# Measured values published in PubChem BioAssay (NCATS).
# Inconclusive results are not listed. Calls of active or inactive are those of the source. Calls come from the whole dose curve; as a rule, active = well fitted inhibition curve with a large enough effect; inconclusive = small, poorly fitted or top-dose-only effect; inactive = flat fitted curve, though single readings scatter.
# Target: Calcium and integrin-binding protein 1 (Homo sapiens) (UniProt Q99828)
# Assay: Primary qHTS for Identification of Calcium Integrin Binding Protein 1 (CIB1) Competitor (AID 1508620); note: top concentration of the series differs between compounds
# Conditions: CIB1-GST / FITC-alphaIIb peptide fluorescence polarization; series mostly up to 114 µM; activity change, negative = inhibition: at the top concentration
# Outline: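 Fluorescence polarization competition: GST-tagged CIB1 (1 uM final) preincubated with compound 15 min at room temperature, then FITC-labelled alphaIIb peptide (100 nM final) added. After 15 min at room temperature, polarization read at Ex 480/Em 540.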
# % is set by controls: 0 for no effect and ±100 for the full control effect.
# Calcium and integrin-binding protein 1 (Homo sapiens), sequence (Q99828 whole entry, looked up): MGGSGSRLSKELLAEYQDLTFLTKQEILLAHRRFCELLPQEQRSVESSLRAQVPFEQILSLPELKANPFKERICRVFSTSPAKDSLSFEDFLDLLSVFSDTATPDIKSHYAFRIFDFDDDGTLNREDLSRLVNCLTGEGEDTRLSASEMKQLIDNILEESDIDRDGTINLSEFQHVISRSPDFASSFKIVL
row,Compound,"activity change, negative = inhibition"
1,Cn1nnnc1Sc1ncnc2scc(-c3cccc(Cl)c3)c12,3.82% (inactive)
2,O=C(O)c1ccc(O)c2ncc(NCC3CCCN(CCc4ccccc4)C3)cc12 (stereo not given),-9.95% (inactive)
3,O=S(=O)(c1ccc2c(c1)OCCO2)N1CCN(S(=O)(=O)c2cc(F)ccc2F)CC1,-0.213% (inactive)
4,COc1ccc(CN(Cc2ccccc2)C(=O)c2ccccc2)cc1COc1ccc(NC(C)=O)cc1,0.803% (inactive)
5,O=S(=O)(c1ccc2c(c1)OCCO2)N1CCN(S(=O)(=O)c2ccc(Cl)cc2F)CC1,1.96% (inactive)
6,Oc1ccc(COC2CCN(Cc3ccccc3)C2)c2cccnc12 (stereo not given),-15.8% (inactive)
7,O=S(=O)(c1ccc2c(c1)OCCO2)N1CCN(S(=O)(=O)c2ccc(F)c(F)c2F)CC1,-2.33% (inactive)
8,O=c1[nH]c2ccc(S(=O)(=O)N3CCN(S(=O)(=O)c4c(F)cccc4F)CC3)cc2[nH]c1=O,11.7% (inactive)
9,COc1ccc(NC(=O)C2=C(C)NC(Nc3nc4ccccc4o3)=NC2c2ccccc2Br)cc1 (stereo not given),0.993% (inactive)
10,COCCN1C(=O)c2ccccc2NC1c1ccc(OC)c(COc2c(C)cc(NC(C)=O)cc2C)c1 (stereo not given),3.02% (inactive)
11,O=C1CCCC2=C1C1(CCCC1)N=C(Nc1nc3cc(Cl)ccc3o1)N2,-11% (inactive)
12,Cn1cnc(CCNc2ncnc3ccc(-c4ccc5c(c4)OCO5)cc23)c1,-1.33% (inactive)
13,Cc1cnc(-c2ccccc2C(C)C)nc1NCC1CN(c2cccnc2)C1,-5.79% (inactive)
14,O=C(Nc1ccc(Cl)c(Cl)c1)Nc1ccc(-c2ccncc2)s1,-0.361% (inactive)
15,COc1ccc(O)c(C2Nc3ccccc3C(=O)N2Cc2ccccc2)c1 (stereo not given),-0.281% (inactive)
16,CC(C)c1ccccc1-c1nc2c(c(NCc3ccc(-c4cccnc4)cc3)n1)CCNC2,-1.69% (inactive)
17,CC(C)(C)OC(=O)N1CCN(c2ccc(NCc3ccc(-c4ccc(C#N)cc4)o3)cn2)CC1,-1.79% (inactive)
18,O=C(O)c1ccc(-c2ccc3ncnc(NCCc4cnc[nH]4)c3c2)o1,-11.9% (inactive)
19,CC(C)(C)c1cccc(NC(=O)Nc2nnc(-c3ccncc3)s2)c1,-2.11% (inactive)
20,Cc1c(C(=O)OCc2ccco2)[nH]c2c1C(=O)CC(c1ccco1)C2 (stereo not given),-10.1% (inactive)

row,Compound,"activity change, negative = inhibition"
1,CC(=O)N1CCN(c2ccc(NCc3ccc(Br)o3)cc2)CC1,-4.72% (inactive)
2,COc1ccc(OC)c(C2=Nn3c(nnc3-c3cc(OC)ccc3OC)SC2)c1,2.38% (inactive)
3,COc1cccc(NC(=S)N2CCN(c3ccc(Cl)cc3Cl)CC2)n1,-0.953% (inactive)
4,O=S(=O)(NC1CCC(CNS(=O)(=O)c2c(F)cccc2F)CC1)c1ccc2c(c1)OCCO2 (stereo not given),-2.93% (inactive)
5,O=C1CCc2cc(S(=O)(=O)Nc3cc(F)cc(Cl)c3)c(F)cc2N1,0.152% (inactive)
6,N#Cc1cccc(-c2noc(-c3ccccc3F)n2)c1,2.85% (inactive)
7,COc1ccc(NC(=O)c2cnn3c(C)cc(C)nc23)cc1Cl,1.15% (inactive)
8,O=C(O)c1cccc(S(=O)(=O)N2CCN(S(=O)(=O)c3ccc4c(c3)OCCO4)CC2)c1,0.617% (inactive)
9,COc1cccc(C2=Nn3c(nnc3-c3ccc(OC)cc3OC)SC2)c1,1.85% (inactive)
10,N=c1c2c(ncn1-c1ccccc1)Oc1ccc3ccccc3c1C2c1ccc2c(c1)CCO2 (stereo not given),65.5% (inactive)
11,COc1ccc(OC)c(-c2nnc3n2N=C(c2c(OC)cccc2OC)CS3)c1,6.05% (inactive)
12,O=C1CCc2cc(S(=O)(=O)Nc3cccc4ccccc34)ccc2N1,-0.814% (inactive)
13,COc1cccc(C2c3c(ncn(-c4cccc(C)c4)c3=N)Oc3ccc4ccccc4c32)c1 (stereo not given),8.38% (inactive)
14,Cc1ccc(C(=O)NC2CCN(C#N)CC2)cc1,0.218% (inactive)
15,O=C(CCCc1ccccc1)NC(c1ccco1)c1cc(Cl)c2cccnc2c1O (stereo not given),-11.4% (inactive)
16,Cc1cc(C)n2ncc(C(=O)Nc3ccccc3)c2n1,-2.33% (inactive)
17,COc1ccnc(NC(=S)N2CCN(c3cccc(C(F)(F)F)n3)CC2)c1,4.68% (inactive)
18,CC(=O)Nc1sc2c(c1-c1nc3ccccc3s1)CNCC2,-21.3% (inactive)
19,Clc1ccccc1-c1ccc2ncnc(NCc3cccs3)c2c1,1.1% (inactive)
20,Cc1c(P(=S)(c2ccccc2)c2ccccc2)[n+]2ccccc2n1CCCCc1ccccc1,3.71% (inactive)
